Hits are enriched below; roughly 3.4% of the tested compounds scored in any of these assays.
PLC-beta3 inh = blocks human PLC-beta3 enzyme activity. Q01970. Purified PLC-beta3, fluorogenic substrate, fluorescence. inhibition, % at 12.2 µM. actives 0.18% (n = 370,000); in the data active = inhibition above about 11%;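 also: 0% = median of compound wells on plate and 100% = full blocker control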
ADAM17 inh = inhibits human ADAM17 | AID 720648 | recombinant ADAM17, EDANS/DABCYL FRET peptide cleavage | inhibition, % at 6.95 µM | actives 0.83% (n = 370,000);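 active = inhibition above the mean of compounds lying between control limits plus 3 SD, set per campaign, cut at about 8.5% in these data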;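 also: 0% = DMSO-only wells as the low control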
ADAM10 inh = inhibitors of human ADAM10; O14672; recombinant ADAM10, EDANS/DABCYL FRET peptide cleavage, 3 h; inhibition, % at 7 µM; actives 0.62% (n = 370,000);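 active = inhibition above a per-campaign cutoff equal to the mean of compounds falling between control-based bounds plus 3 SD, cut at about 20% in these data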;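 also: 0% = DMSO wells while the 100% control is not disclosed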
sPLA2-III inh = Inhibits HGIII-sPLA2 liposome hydrolysis, primary screen; Q9NZ20; QFRET BODIPY PC-A2 liposome hydrolysis, fluorescence; inhibition, % at 12.2 µM; actives 0.56% (n = 370,000);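 active = inhibition above mean plus 3 SD of compounds lying within the high and low control bounds, cut at about 19% in these data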;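 also: 0% = median of test compound wells and 100% = no enzyme DMSO wells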
PLC-gamma1 inh = PLC-gamma1 (human) inhibition, primary screen; P19174; purified PLC-gamma1, fluorogenic substrate, fluorescence; inhibition, % at 12.2 µM; actives 0.84% (n = 370,000); in the data active = inhibition above about 9.5%
Target sequence (P19174 whole entry, looked up): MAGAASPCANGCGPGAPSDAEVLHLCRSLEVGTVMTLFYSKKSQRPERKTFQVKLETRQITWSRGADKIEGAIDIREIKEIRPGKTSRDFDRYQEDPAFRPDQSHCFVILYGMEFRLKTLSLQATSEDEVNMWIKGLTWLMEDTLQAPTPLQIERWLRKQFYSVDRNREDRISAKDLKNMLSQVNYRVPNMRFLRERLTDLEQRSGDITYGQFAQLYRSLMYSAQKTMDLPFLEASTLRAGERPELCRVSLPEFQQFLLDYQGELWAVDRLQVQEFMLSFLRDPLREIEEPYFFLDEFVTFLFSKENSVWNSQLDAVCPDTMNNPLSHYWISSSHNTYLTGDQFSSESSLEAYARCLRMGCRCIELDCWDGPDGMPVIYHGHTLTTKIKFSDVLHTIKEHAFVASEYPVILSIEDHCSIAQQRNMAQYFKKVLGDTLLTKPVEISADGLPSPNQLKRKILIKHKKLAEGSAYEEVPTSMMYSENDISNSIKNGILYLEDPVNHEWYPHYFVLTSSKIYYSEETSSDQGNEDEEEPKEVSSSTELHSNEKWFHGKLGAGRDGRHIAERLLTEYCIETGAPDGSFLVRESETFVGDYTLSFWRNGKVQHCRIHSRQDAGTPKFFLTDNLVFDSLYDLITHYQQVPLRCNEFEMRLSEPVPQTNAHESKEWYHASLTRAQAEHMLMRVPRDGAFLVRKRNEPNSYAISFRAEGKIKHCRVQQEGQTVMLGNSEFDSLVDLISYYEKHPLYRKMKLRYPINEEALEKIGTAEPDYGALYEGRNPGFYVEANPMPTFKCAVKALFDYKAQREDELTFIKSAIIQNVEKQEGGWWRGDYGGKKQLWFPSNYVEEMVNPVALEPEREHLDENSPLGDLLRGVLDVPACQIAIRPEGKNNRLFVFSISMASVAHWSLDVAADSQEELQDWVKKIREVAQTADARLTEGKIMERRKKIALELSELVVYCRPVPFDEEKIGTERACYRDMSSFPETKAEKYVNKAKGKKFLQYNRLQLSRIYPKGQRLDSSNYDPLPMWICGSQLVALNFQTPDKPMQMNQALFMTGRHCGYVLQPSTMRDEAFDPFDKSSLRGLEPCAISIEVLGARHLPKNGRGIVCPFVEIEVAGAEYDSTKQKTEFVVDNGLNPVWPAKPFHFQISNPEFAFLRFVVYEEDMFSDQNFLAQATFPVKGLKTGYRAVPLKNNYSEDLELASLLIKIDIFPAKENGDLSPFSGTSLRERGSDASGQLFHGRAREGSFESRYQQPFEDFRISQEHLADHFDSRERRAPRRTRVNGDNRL
proKLK7 act = activates the human kallikrein-7 zymogen; purified proKLK7, EDANS-DABCYL substrate fluorescence; 100% is mature enzyme control, 0% vehicle; actives 0.9% (n = 370,000); activation, % at 7 µM; P49862;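 active = activation above the mean of all tested compounds plus 3 SD, computed per campaign excluding outliers beyond control limits, cut at about 13% in these data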
ADAM10 confirm = confirmation of inhibitors of human ADAM10 | inhibition, % at 6.95 µM | AID 743208 | ADAM10 QFRET peptide cleavage, EDANS fluorescence | shares compounds with ADAM10 inh | actives 1% (n = 2,100);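 active = inhibition above about 20% chosen separately for each screening run, limit read from the data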;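 also: 0% = DMSO wells and 100% = marimastat wells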
ADAM17 ctr = counter-screen for ADAM10 exosite inhibitors: inhibitors of human ADAM17. ADAM17 QFRET peptide cleavage, EDANS fluorescence. actives 0.5% (n = 2,100). inhibition, % at 6.95 µM. shares compounds with ADAM10 inh. AID 743214;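 active = mean triplicate inhibition above the solvent-only control wells' mean plus 3 SD, cut at about 12% in these data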;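 also: 0% = DMSO wells and 100% = marimastat wells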
An asterisk follows results filed as active; / = no result shown.

SMILES	PLC-beta3 inh	ADAM17 inh	ADAM10 inh	sPLA2-III inh	PLC-gamma1 inh	proKLK7 act	ADAM10 confirm	ADAM17 ctr
COc1ccc(CN2CCC[C@]3(N[C@H](c4ccc(C)cc4)[C@@H]4C(=O)N(C)C(=O)[C@@H]43)C2=O)cc1	1.4	0.9	9.2	1.4	-1.8	-0.1	/	/
O=c1cc(N2CCN(c3cccc(C(F)(F)F)c3)CC2)[nH]c(=O)n1-c1ccccc1	4.8	0.1	9.3	6.3	6.0	/	/	/
Cc1ccc(NNC(=O)C(O)(c2cccc(C(F)(F)F)c2)c2cccc(C(F)(F)F)c2)cc1	-40.2	6.7	25.6*	-1.1	-8.2	-0.4	1.5	0.4
CCOc1ccc(NC(=O)c2ccc3c(=O)n(-c4ccc(OC)cc4OC)c(=S)[nH]c3c2)cc1	-8.1	8.1	23.7*	2.5	0.0	-0.8	1.5	0.2
CC[C@H](CCCc1ccc(OC)cc1)CCC(=O)N1CCOCC1	0.5	-0.5	-1.3	-2.9	-4.7	0.3	/	/
COc1ccc(NC(=O)c2ccc(F)cc2)cc1S(=O)(=O)Nc1cc(C)ccc1Br	-1.5	7.5	22.6*	-41.8	2.7	0.8	8.2	2.6
CCOC(=O)/C(C#N)=C1/C=CN(Cc2ccccc2)C=N1	10.6	4.9	10.1	0.7	8.9	0.2	/	/
CC(=O)Nc1ccc(NC(=O)CSc2nnc(-c3n[nH]c4c3CCC4)n2N)cc1	3.5	-0.8	-3.4	-0.2	0.1	-0.2	/	/
CCOc1cc(/C=N/NC(=O)c2cccc([N+](=O)[O-])c2)ccc1OS(=O)(=O)c1ccccc1	5.7	6.0	27.9*	-22.8	7.8	-0.3	3.8	1.4
CN(CCCC1CCCC1)C(=O)c1cc(COc2ccc(F)cc2F)on1	-7.1	1.4	21.8*	-6.8	0.9	-0.4	5.3	2.0
Cc1[nH]n(-c2ccccc2)c(=O)c1C(=O)c1cccc(F)c1	0.7	2.3	3.0	1.3	2.4	0.5	/	/
CCOc1ccc(CCNC(=O)C2CCCCC2)cc1OCC	-0.8	-6.1	-9.3	4.5	0.2	/	/	/
COC(=O)[C@]12C[C@H](CC(=O)N3CCN(C(=O)c4ccco4)CC3)C(=O)N(Cc3cccc4ccccc34)C1=C[C@H](C(C)C)O[C@@H]2C1CC1	3.3	-2.6	6.1	-9.9	1.0	-0.1	/	/
CCOc1ccc(Cl)cc1-c1cc(C(=O)Nc2cc(OC)c(OC)c(OC)c2)[nH]n1	2.6	7.0	20.2*	-11.0	6.2	0.8	7.2	1.5
C[C@H]1COc2cc(Br)ccc2S(=O)(=O)N1Cc1cn(Cc2ccc(F)cc2)nn1	1.3	4.9	-0.2	-3.6	0.4	0.6	/	/
CC(C)n1nccc1N(Cc1ccc(Cl)cc1)S(=O)(=O)c1ccccc1	0.3	5.8	28.2*	11.0	7.6	0.6	1.9	0.7
COc1ccccc1NC(=O)c1c(Nc2ccccc2F)sc(C(=O)Nc2cccc(Cl)c2)c1N	-2.6	9.1*	27.2*	-4.9	-2.7	-0.2	19.4	7.0
COc1cc(OC)c(N(C)S(=O)(=O)c2cccc(C(=O)OCC(=O)c3c[nH]c4ccccc34)c2)cc1Cl	0.7	-0.8	32.4*	-8.9	4.0	-1.6	13.9	4.5
COc1ccc(NC(=S)NC23CN4CN(CN(C4)C2)C3)cc1	0.8	1.1	82.5*	2.5	1.4	-0.2	1.4	-0.2
Cc1ccc(C)c(-c2cc(C(=O)NCc3cccs3)c3ccccc3n2)c1	-2.6	4.6	20.3*	-6.9	-0.3	0.3	5.4	2.2
CN1CCN(CC(O)COc2ccc(OCC(O)CN3CCN(C)CC3)cc2)CC1 (configuration not stated)	0.8	-5.8	-8.3	0.2	-0.5	0.1	/	/
CC1(C)CC(=O)C=C(c2ccc(COC(=O)C(c3ccccc3)c3ccccc3)cc2)C1=O	2.1	5.6	20.1*	-34.7	1.6	0.3	3.3	0.5
COc1ccccc1NS(=O)(=O)c1cc(NC(=O)C(C)C)ccc1N1CCCCC1	0.4	7.3	11.6	-27.1	1.8	-0.5	/	/
COc1ccc(NC(=O)c2ccc3c(=O)n(-c4ccc(OC)cc4OC)c(=S)[nH]c3c2)c(OC)c1	-7.0	2.8	7.4	2.8	1.6	-0.2	/	/
CCOC(=O)CC[C@H]1CC[C@]2(CCCN(Cc3ccccc3)C2)O1	-3.0	-5.0	-9.6	6.6	2.7	-1.1	/	/
SMILES	PLC-beta3 inh	ADAM17 inh	ADAM10 inh	sPLA2-III inh	PLC-gamma1 inh	proKLK7 act	ADAM10 confirm	ADAM17 ctr
Cc1cc(C)c(C)c(S(=O)(=O)Nc2ccc3cn[nH]c3c2)c1C	-5.5	-6.3	99.0*	-55.7	-3.3	-0.8	1.5	0.8
Fc1ccccc1-c1n[nH]c(=S)n1N=Cc1ccc(OCc2ccccc2)cc1	-6.3	8.2	24.9*	-22.8	-6.0	1.0	6.3	1.7
COc1ccc(S(=O)(=O)Nc2cc(OC)c(NC(=O)c3ccco3)cc2OC)cc1	-11.3	8.0	21.1*	-15.8	1.2	0.1	1.1	0.4
COC(=O)c1sc2ccccc2c1-n1cccc1C(=O)C(=O)Nc1ccc(OC)cc1	-13.2	8.3	21.9*	5.9	-16.0	-3.1	4.6	2.5
Cc1cccc(NC(=O)c2cc3n(n2)C(C(F)(F)F)CC(c2ccc4c(c2)OCO4)N3)c1 (configuration not stated)	-5.4	5.2	21.7*	-12.7	-2.0	-0.4	2.1	-1.3
CSc1nc2cc(Oc3cccc(Cl)c3Cl)c(Cl)cc2[nH]1	-2.9	7.1	20.1*	1.4	8.8	0.1	8.2	2.4
O=C(C(=Cc1ccc(O)cc1)c1ccccc1)c1ccccc1	1.1	8.0	29.7*	-27.2	11.1*	0.6	7.5	2.1
CC(NC(=O)c1cccs1)C(S)c1ccccc1 (configuration not stated)	5.7	14.6*	34.5*	-0.3	9.0	0.2	6.5	1.6
O=C(OCC#CCSc1nnc(-c2cccc3ccccc23)o1)c1ccccc1F	0.7	-2.3	-2.1	2.1	-1.9	/	/	/
O=S(=O)(NCCCCCNS(=O)(=O)c1ccc(F)cc1)c1ccc(F)cc1	-4.3	-3.7	-3.7	-39.7	-2.2	0.0	/	/
CN(CCc1ccccc1)C(=O)c1ccc2c(c1)ncn2C1CCCCC1	-2.0	2.4	-9.6	-0.6	2.4	-0.2	/	/
CN(CC(=O)Nc1cc(Cl)cc(Cl)c1)Cc1cccs1	0.2	0.9	22.3*	-5.0	7.8	0.1	7.5	2.4
Cc1ccc(N(CC(=O)Nc2ccc3c(c2)OCCO3)S(=O)(=O)c2c(C)n[nH]c2C)cc1	1.3	6.3	20.1*	-31.1	7.9	0.3	0.2	0.2

Assay outcomes: PubChem, The Scripps Research Institute Molecular Screening Center
